# In PubChem BioAssay (NCATS):
# A number with no mark means an inactive call. Inconclusive results are not listed. Active and inactive are the calls of the source. Unless noted, calls come from the whole dose curve; as a rule, active = well fitted curve in either direction with a large enough effect (not every such curve was filed as active); inconclusive = small, poorly fitted or top-dose-only effect, or another doubt; inactive = flat fitted curve, though single readings scatter.
# Experiments:
# [1] = target: Lysosomal acid glucosylceramidase (Homo sapiens) (UniProt P04062); assay: Glucocerebrosidase-p2 (AID 348; in the data active = potency below about 10 µM; note: potency is the fitted concentration of half-maximal effect); conditions: purified GBA, blue fluorogenic substrate, 40 min
# Lysosomal acid glucosylceramidase (Homo sapiens), sequence (P04062 whole entry, looked up): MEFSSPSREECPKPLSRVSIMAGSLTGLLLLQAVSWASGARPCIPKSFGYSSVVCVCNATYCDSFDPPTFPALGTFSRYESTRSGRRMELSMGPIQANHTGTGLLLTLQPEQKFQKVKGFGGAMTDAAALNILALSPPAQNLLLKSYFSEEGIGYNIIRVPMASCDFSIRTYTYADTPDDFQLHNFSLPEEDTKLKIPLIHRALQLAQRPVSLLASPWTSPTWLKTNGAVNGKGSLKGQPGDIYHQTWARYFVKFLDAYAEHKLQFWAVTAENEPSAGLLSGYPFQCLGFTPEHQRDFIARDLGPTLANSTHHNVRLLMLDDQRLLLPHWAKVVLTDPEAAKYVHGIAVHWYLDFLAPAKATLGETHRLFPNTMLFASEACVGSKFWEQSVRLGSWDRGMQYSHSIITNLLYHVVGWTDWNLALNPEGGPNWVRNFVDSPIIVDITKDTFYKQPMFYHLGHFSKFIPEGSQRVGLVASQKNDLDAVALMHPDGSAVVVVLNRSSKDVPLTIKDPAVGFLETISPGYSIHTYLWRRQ
# Outline: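 Normal human glucocerebrosidase (0.2 nM) with blue fluorogenic substrate (80 uM final) in citrate/phosphate pH 5.9 with 10mM sodium taurocholate, 0.01% tween-20; 40 min RT, NaOH/glycine stop; fluorescence Ex 365/Em 440; AC50 from a titration from 0.6 nM upwards.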
# [2] = AP1 Signaling Pathway (AID 357); conditions: ME-180 AP-1-bla reporter, EGF-induced, beta-lactamase ratio, 5 h; at 7.69 µM (top of the series) unless noted;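 note: ME-180 reporter cells stimulated with EGF at its EC50 level; % is set by controls: 0 for no effect and ±100 for the full control effect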
# Outline: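 Read-out was the 460nm/530nm emission ratio (excitation 405nm) after CCF4 loading for 2.5 hours at room temperature. Cells carried an AP-1-driven beta-lactamase reporter, were stimulated with EC50 EGF plus compound for 5 hours, and AC50 values came from titrations.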
# [3] = Stat Signaling Pathway (AID 446); conditions: ME-180 SIE beta-lactamase reporter, IL-6 stimulated, 5 h; at 7.69 µM (top of the series) unless noted;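 note: ME-180 cervical cancer cells given 40 pM IL-6 alongside compound; SIE-controlled beta-lactamase reporter measured as 460/530 nm FRET emission ratio; % is set by controls: 0 for no effect and ±100 for the full control effect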
# Outline: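 Normalization used AC90 stimulation (300 pM IL-6) and AC90 inhibition (125 nM pan-JAK inhibitor at 40 pM IL-6). The underlying signal is SIE-driven beta-lactamase in ME-180 cells after 5 h IL-6 exposure with compound.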
# [4] = target: Glucocorticoid receptor (Homo sapiens) (UniProt P04150); assay: GR-GFP Redistribution (AID 450;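 active = compounds whose dose series gives a full or clear partial fitted curve of increased nuclear translocation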; note: potency is the fitted concentration of half-maximal effect); conditions: U2OS GR-GFP nuclear translocation, laser cytometry, 2 h
# Glucocorticoid receptor (Homo sapiens), sequence (P04150 whole entry, looked up, the tested form may be a part): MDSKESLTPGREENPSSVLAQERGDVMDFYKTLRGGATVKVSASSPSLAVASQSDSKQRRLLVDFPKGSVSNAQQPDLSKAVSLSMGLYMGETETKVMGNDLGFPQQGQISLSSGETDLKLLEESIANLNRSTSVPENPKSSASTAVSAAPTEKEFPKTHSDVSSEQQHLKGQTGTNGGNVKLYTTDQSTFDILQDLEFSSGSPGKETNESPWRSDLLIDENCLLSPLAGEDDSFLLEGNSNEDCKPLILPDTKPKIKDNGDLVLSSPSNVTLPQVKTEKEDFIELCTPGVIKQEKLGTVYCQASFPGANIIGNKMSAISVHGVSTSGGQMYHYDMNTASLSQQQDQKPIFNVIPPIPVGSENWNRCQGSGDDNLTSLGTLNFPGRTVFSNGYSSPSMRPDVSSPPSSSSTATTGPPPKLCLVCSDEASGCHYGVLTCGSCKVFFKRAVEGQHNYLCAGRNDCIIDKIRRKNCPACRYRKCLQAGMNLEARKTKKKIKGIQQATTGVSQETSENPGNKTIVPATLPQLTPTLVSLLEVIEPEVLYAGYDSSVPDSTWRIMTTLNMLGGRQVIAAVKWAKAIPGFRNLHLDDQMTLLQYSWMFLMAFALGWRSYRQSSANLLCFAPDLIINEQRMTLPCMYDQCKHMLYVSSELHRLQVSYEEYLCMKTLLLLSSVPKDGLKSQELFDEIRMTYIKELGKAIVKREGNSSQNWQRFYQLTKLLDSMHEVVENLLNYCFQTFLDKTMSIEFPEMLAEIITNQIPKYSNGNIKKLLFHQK
# [5] = target: Glucocorticoid receptor (Homo sapiens) (UniProt P04150); assay: GR-EFC Redistribution (AID 451; calls by dose curve; note: potency is the fitted concentration of half-maximal effect); conditions: CHO-K1 GR-EFC translocation, beta-gal luminescence, 2 h
# Outline: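 CHO-K1 cells stably expressing nuclear-localized β-gal enzyme acceptor and GR fused C-terminally to the enzyme donor fragment; ligand-driven nuclear translocation restores β-gal by complementation. Compounds titrated up to 46 uM final, 2 h at 37 °C; luminescence read.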
# [6] = target: Mitogen-activated protein kinase 10 (Mus musculus) (UniProt Q61831); assay: JNK3 AlphaScreen Assay (AID 530); conditions: JNK3 lysate, c-Jun phosphorylation; series mostly up to 11.4 µM;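 note: kinase came from lysate of stimulated human HepG2 cells; signal reports phosphorylation of biotinylated GST-cJun 1-79 at Ser73 with 10 µM ATP; % is set by controls: 0 for no effect and ±100 for the full control effect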
# Outline: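 Biotinylated GST-cJun(1-79) served as substrate for JNK3 in HepG2 lysates stimulated with IL-1beta and TNF-alpha. ATP was 10 uM final, pH 7.6. Ser73 phosphorylation was quantified by AlphaScreen (680 nm excitation).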
# [7] = target: 3',5'-cyclic-AMP phosphodiesterase 4B (Homo sapiens) (UniProt Q07343); assay: qHTS Assay for Inhibitors of PDE-IV (AID 607; active = well fitted activation curve with a large enough effect in the main read-out, with a control signal flat, not every such curve was filed as active; note: % of control where 0% means no effect); conditions: HEK293 ACTOne CNG channel cells, membrane potential fluorescence; series mostly up to 22.9 µM
# 3',5'-cyclic-AMP phosphodiesterase 4B (Homo sapiens), sequence (Q07343 whole entry, looked up): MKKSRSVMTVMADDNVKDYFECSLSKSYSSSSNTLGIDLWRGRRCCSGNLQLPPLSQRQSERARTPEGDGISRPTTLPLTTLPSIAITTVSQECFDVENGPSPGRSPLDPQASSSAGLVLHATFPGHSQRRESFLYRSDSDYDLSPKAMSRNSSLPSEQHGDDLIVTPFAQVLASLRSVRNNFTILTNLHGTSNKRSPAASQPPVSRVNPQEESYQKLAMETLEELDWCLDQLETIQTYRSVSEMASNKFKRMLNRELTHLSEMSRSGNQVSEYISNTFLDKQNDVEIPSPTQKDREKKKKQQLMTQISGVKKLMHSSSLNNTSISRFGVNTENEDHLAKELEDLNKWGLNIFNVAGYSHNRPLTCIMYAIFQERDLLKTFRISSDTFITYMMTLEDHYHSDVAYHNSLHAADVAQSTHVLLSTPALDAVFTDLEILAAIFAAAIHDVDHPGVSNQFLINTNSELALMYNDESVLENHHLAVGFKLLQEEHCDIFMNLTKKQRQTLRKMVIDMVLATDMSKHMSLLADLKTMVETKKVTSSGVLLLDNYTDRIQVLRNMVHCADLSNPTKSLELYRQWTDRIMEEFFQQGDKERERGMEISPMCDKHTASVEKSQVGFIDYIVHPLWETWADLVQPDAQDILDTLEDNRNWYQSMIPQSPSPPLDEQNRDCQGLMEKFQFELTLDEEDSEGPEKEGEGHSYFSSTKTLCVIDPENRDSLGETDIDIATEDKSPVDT
# Outline: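 HEK293 ACTOne cells with CNG channel (1000/well), endogenous PDE4; membrane potential dye, compounds up to 22.9 uM final. Fluorescence Ex 535/Em 590; RO 20-1724 (100 uM final) as reference.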
# [8] = target: Cytochrome P450 2D6 (Homo sapiens) (UniProt P10635); assay: qHTS Assay for Inhibitors and Substrates of Cytochrome P450 2D6 (AID 891; active = well fitted inhibition curve with a large enough effect; note: potency is the fitted concentration of half-maximal effect; nearly all actives have a fitted effect of over 60% in size); conditions: recombinant CYP2D6, luciferin-ME EGE luminescence; series mostly up to 11.4 µM
# Cytochrome P450 2D6 (Homo sapiens), sequence (P10635 whole entry, looked up): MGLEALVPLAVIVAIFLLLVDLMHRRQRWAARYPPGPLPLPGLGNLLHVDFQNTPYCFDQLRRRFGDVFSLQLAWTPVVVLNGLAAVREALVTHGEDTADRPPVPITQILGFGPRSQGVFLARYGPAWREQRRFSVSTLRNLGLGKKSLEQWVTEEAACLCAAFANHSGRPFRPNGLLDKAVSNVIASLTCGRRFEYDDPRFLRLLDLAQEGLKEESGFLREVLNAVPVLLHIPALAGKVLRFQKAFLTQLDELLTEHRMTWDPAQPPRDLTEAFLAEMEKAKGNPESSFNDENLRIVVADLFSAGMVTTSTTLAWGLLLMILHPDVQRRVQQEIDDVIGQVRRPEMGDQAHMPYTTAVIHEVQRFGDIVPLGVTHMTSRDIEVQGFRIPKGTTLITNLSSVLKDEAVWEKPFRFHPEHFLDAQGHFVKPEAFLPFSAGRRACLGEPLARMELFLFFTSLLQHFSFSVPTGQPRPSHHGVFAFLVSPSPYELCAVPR
# Outline: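 Luminescent read-out of luciferin formed by 5 nM human CYP2D6 demethylating 30 uM Luciferin-ME EGE (Km level) over 60 min at room temperature after NADPH regeneration addition. Data normalized to full inhibition by 1.43 uM quinidine.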
# [9] = qHTS Assay for Identification of Small Molecule Agonists for Hypoxia Response Element Signaling Pathway (AID 914; active = well fitted activation curve with a large enough effect in the signal ratio, with a control signal flat, not every such curve was filed as active; the % refers to the signal ratio; note: % of control where 0% means no effect); conditions: ME-180 (cervical carcinoma) HRE-bla reporter, beta-lactamase ratio, CoCl2, 17 h; activation: hits give high values
# Outline: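 HRE-bla ME-180 cells with beta-lactamase reporter under hypoxia response element, compounds with EC50 CoCl2 for 17 hours at 37 C. CCF4 substrate, 460nm/530nm emission ratio gave %Activity; AC50 from titration series.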
SMILES,Potency [1] [µM],"activity change, negative = inhibition [2] [%]","activity, negative = inhibition [3] [%]",Potency [4] [µM],Potency [5] [µM],Potency [6],Potency [7],Potency [8],activation [9] [%]
O=c1cnc2cnc(N3CCNCC3)nc2n1CCc1ccccc1,> 11.4,-5.27,-12.8,> 9.22,> 46,inactive,inactive,–,–
C[N@@+]1(Cc2ccc(Cl)c(Cl)c2)CCC[C@@H]1c1ccc[n+](Cc2ccc(Cl)c(Cl)c2)c1,> 11.4,-3.2,-0.293,> 46,> 9.22,inactive,inactive,–,–
COCCn1c(=O)c(-c2ccc(OC)cc2)nc2cnc(Oc3ccccc3)nc21,> 11.4,-9.38,16.5,> 9.22,> 46,–,inactive,–,–
CNc1ncnc(Sc2nc(N)nc3nc[nH]c23)c1[N+](=O)[O-],> 11.4,-9.31,21.1,> 46,> 9.22,inactive,inactive,–,–
O[C@@H](c1cc(-c2ccc(Cl)cc2)nc2ccccc12)[C@@H]1CCCCN1,> 11.4,-7.25,-6.67,–,> 9.22,inactive,inactive,0.631 µM (active),–
Clc1ccc(/C=C\c2nc(Cl)c(-c3ccc(Cl)cc3)c(Cl)n2)cc1,> 11.4,-5.65,-0.809,> 46,> 9.22,inactive,inactive,–,–
CC(C)(C)c1ccc(O)c(CN(Cc2cc(C(C)(C)C)ccc2O)c2ccccc2)c1,> 11.4,4.11,2.48,> 46,> 9.22,inactive,inactive,–,12.3
O=C(CCN1CCCCC1)c1csc2ccccc12,> 11.4,-4.73,-9.72,> 46,> 9.22,inactive,inactive,–,-7.69
